This passage reports Potency and viability change, negative = cytotoxic results from PubChem BioAssay (Tox21).

Records with an inconclusive call do not appear. Entries that show only a call come without a potency. The source made the active and inactive calls. The call rests on the fitted dose curve; in most records, active means well fitted cell-killing curve with a large enough effect in the repeat runs; inconclusive means weak or mixed curves; inactive means flat fitted curve, though single readings scatter.
Potency means the concentration at half of the fitted maximal effect.

This experiment can be described thus: qHTS assay to identify small molecule antagonists of the estrogen related receptor (ERR) signaling pathway from Tox21 library - cell viability counter screen (AID 1224834). Further: nearly all actives have a fitted effect of over 30% in size. To be noted: ERR reporter cells viability, CellTiter-Fluor, 17.5 h; series mostly up to 92.4 µM. An excerpt: National Center for Advancing Translational Sciences [NCATS]
NIH Chemical Genomics Center [NCGC]
U.S. Environmental Protection Agency [EPA]
National Institutes of Environmental Health Sciences [NIEHS]
National Toxicology Program [NTP]
U.S. Food and Drug Administration [FDA]
Estrogen related receptors (ERRs), the first orphan nuclear receptors discovered, play an important role in the control of cellular energy metabolism. ERRs are required for high-energy production in response to the environmental challenges. ERR-alpha was also identified as an adverse marker for breast cancer progression; ERR-alpha-positive tumors have a poor prognosis. To screen and to identify environmental compounds that perturb the ERR signaling pathways could provide valuable information for potential therapeutic or preventive measures in the treatment of metabolic disease. To differentiate true ERR antagonists or agonist from cytotoxic substances, the assay is multiplexed with cell viability assay.
Tox21 Assay Protocol Summary:
The ERR cells were dispensed at 2,000 cells/5 ul/well in 1536-well white plates using a Multidrop dispenser. After the assay plates were incubated at a 37 C/5% CO2 incubator for 6 hours, 23 nL of compounds dissolved in DMSO, positive and negative controls or DMSO only was transferred to the assay plate by a pin tool. The plates were incubated at 37 C for 17.5 hours. 1 ul/well of CellTiter-Fluor reagent was added into the assay plates using a Flying Reagent Dispenser. After 30-minute incubation at 37 C/5% CO2, the fluorescence intensity in the plates was measured using a ViewLux plate reader.
Background: qHTS replaces the single test concentration by a dilution series.
As to `CCCCCCCOC(=O)CCC`, the Potency result is “inactive”. In the case of `CCCCCCCCc1ccc(S(=O)(=O)O)cc1`, the Potency entry was “inactive”. Regarding `CCOc1ccc(NC(N)=O)cc1`, the Potency result was “inactive”.

With `COc1nc(C)nc(NC(=O)NS(=O)(=O)c2ccccc2OCCCl)n1`, the Potency entry is “inactive”. With `CCCNC(C)(C)COC(=O)c1ccccc1`, the Potency result is “inactive”.

For `CC(C)NCC(O)COc1ccc(CCOCC2CC2)cc1` (stereo not given), the Potency entry was “inactive”. On the same count and under the same terms, the value for `Cc1cc2c(s1)Nc1ccccc1N=C2N1CCN(C)CC1` was 5.96 µM (active); that for `COc1cc(N)c(Cl)cc1C(=O)NC1CCN(Cc2ccccc2)CC1` was “inactive”. For the compound `COc1ccccc1N1CCN(CCCNc2cc(=O)n(C)c(=O)n2C)CC1`, the Potency result is “inactive”. For the compound `OCCN(CCO)CCN(CCO)CCO`, the Potency result was “inactive”. Same read-out and setting: next, `C=CC(C)(O)CC/C=C(\C)CCC=C(C)C` (stereo not given): “inactive”. The same measure, in the same setting: the value for `CCC(=O)O[C@]1(C(=O)SCF)[C@H](C)C[C@H]2[C@@H]3C[C@H](F)C4=CC(=O)C=C[C@]4(C)[C@@]3(F)[C@@H](O)C[C@@]21C` was “inactive”; that for `COc1ccccc1OCC(O)COC(N)=O` (stereo not given) was “inactive”; that for `CC/C=C\CCOC(=O)CCCCC` was “inactive”.

For the compound `C=CCCCCCCCCO`, the Potency result is “inactive”. On to `C[C@@H]1CN(c2c(F)c(F)c3c(=O)c(C(=O)O)cn(C4CC4)c3c2F)C[C@H](C)N1`, for which the viability change, negative = cytotoxic was 2.27% [at 19 µM] (inactive). With `CC(C)(C)C1CCCCC1=O` (stereo not given), the Potency result is “inactive”. On to `CC1(C)O[C@@H]2C[C@H]3[C@@H]4CCC5=CC(=O)CC[C@]5(C)[C@@]4(F)[C@@H](O)C[C@]3(C)[C@]2(C(=O)CCl)O1`, for which the Potency result is “inactive”.

For the compound `C=CCCC=C`, the Potency entry is “inactive”.

As for `CCN(CC)CCOc1ccc(Cc2ccccc2)cc1`, the Potency result was “inactive”. The same measure, in the same setting: next, `O=C1CCCc2ccccc21`: “inactive”; `COC(C)CCO` (stereo not given): “inactive”; `CCOC(=O)[C@H](CCc1ccccc1)N[C@@H](C)C(=O)N1Cc2cc(OC)c(OC)cc2C[C@H]1C(=O)O`: “inactive”.

For the compound `C[C@]12C(=O)OC(=O)[C@H]1[C@H]1C=C[C@@H]2C1`, the Potency entry is “inactive”.

In the case of `CC(C)CC(=O)OCc1ccccc1`, the Potency entry was “inactive”. The same measure, in the same setting: next, `O=C(O)C(=O)Cc1c[nH]c2ccccc12`: “inactive”; `Cc1ccsc1C(=CCCN1CCC[C@@H](C(=O)O)C1)c1sccc1C`: “inactive”. The same measure, in the same setting: the value for `O=CCCc1ccccc1` was “inactive”; that for `CCCCNCCCC` was “inactive”.

In the case of `CCOc1ccc2nc(N)sc2c1`, the Potency result was “inactive”. With `CC1=C(CC(=O)O)c2cc(F)ccc2/C1=C\c1ccc(S(C)(=O)=O)cc1`, the Potency entry is “inactive”.

Regarding `NC(=O)NS(=O)(=O)c1ccc(Cl)cc1`, the Potency entry was “inactive”.

Regarding `NC(Cc1ccc(F)cc1)C(=O)O` (stereo not given), the viability change, negative = cytotoxic was 0.439% [at 8.39 µM] (inactive).

With `CN(C)Cc1ccccc1`, the Potency result is “inactive”. On to `CCN1CC(CCN2CCOCC2)C(c2ccccc2)(c2ccccc2)C1=O` (stereo not given), for which the Potency entry was “inactive”. `Cc1c[nH]c(=S)[nH]c1=O`: the Potency result is “inactive”. In the case of `COc1cc(Cl)ccc1Cl`, the Potency entry is “inactive”. On the same count and under the same terms, the value for `CC(Oc1c(Cl)cccc1Cl)C1=NCCN1` (stereo not given) was “inactive”. With `CC(C)(C)c1ccc(OC(=O)c2ccccc2O)cc1`, the Potency result was “inactive”. Same read-out and setting: next, `CC1=C(O)C(=O)OC1C` (stereo not given): “inactive”.
